Measured values published in PubChem BioAssay (NCI).
About 83,000 compounds went through this panel and 20% of them were active in at least one assay; those are over-represented in the sample as a whole.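 Results are percent growth after 48 hours of single-concentration exposure. 100 means growth as in untreated cells, lower positive values show inhibition; negative values down to -100 show cell death.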 Calls of active or inactive are those of the source. Rule for the calls: active = growth percent below 10; inactive = the rest.

Tests used:
Assay in all cases: NCI-60 one-dose screen, 48 h (100 = growth as untreated, 0 = no growth, -100 = all killed)
Conditions in all cases: 10 µM unless noted
DU-145 prostate = test system: DU-145 prostate
K-562 leukemia = test system: K-562 leukemia
MALME-3M melanoma = test system: MALME-3M melanoma
MDA-MB-231 breast = test system: MDA-MB-231 breast
RXF 393 renal = test system: RXF 393 renal
SF-268 CNS = test system: SF-268 CNS
SF-295 CNS = test system: SF-295 CNS
SF-539 CNS = test system: SF-539 CNS
UACC-257 melanoma = test system: UACC-257 melanoma

Measured: growth

O=C(NCc1cccc(CNC(=O)Nc2nc3ccccc3[nH]2)c1)Nc1nc2ccccc2[nH]1
active: DU-145 prostate -32.6% | K-562 leukemia 0.347% | MALME-3M melanoma -74.2% | MDA-MB-231 breast -66.6% | SF-268 CNS 0.441% | SF-295 CNS 5.41% | UACC-257 melanoma -54.1%
inactive: RXF 393 renal 43.1% | SF-539 CNS 27.5%

CC(C)(C)n1cc(-c2ccnc(NCCCNS(=O)(=O)c3cccc4ccccc34)c2)c(-c2cccc(F)c2)n1
inactive: DU-145 prostate 89.4% | K-562 leukemia 30.8% | MALME-3M melanoma 113% | MDA-MB-231 breast 80.6% | RXF 393 renal 76.8% | SF-268 CNS 85.2% | SF-295 CNS 63.9% | SF-539 CNS 72.4% | UACC-257 melanoma 94.4%

COc1ccc(CNc2c3ccccc3nc3ccccc23)c(OC)c1
inactive: DU-145 prostate 49.4% | K-562 leukemia 13.2% | MALME-3M melanoma 67% | MDA-MB-231 breast 43.6% | RXF 393 renal 33.4% | SF-268 CNS 65.7% | SF-295 CNS 36.3% | SF-539 CNS 14.6% | UACC-257 melanoma 74.6%

CCN(CC)CCCOc1ccc2ncnc(Nc3ccc(Oc4cccc(C(F)(F)F)c4)c(Cl)c3)c2c1
inactive: SF-268 CNS 35.1%
active: DU-145 prostate 3.42% | K-562 leukemia -28.6% | MALME-3M melanoma -76.2% | MDA-MB-231 breast -42.2% | RXF 393 renal -64.9% | SF-295 CNS -61.7% | SF-539 CNS -87.5% | UACC-257 melanoma -60.5%

CNC1=C([N+](=O)[O-])C(c2ccc(OC)cc2)C(C#N)=C(c2cccs2)O1 (configuration not stated)
inactive: DU-145 prostate 113% | K-562 leukemia 105% | MALME-3M melanoma 98.6% | MDA-MB-231 breast 99.5% | RXF 393 renal 121% | SF-268 CNS 101% | SF-295 CNS 101% | SF-539 CNS 100% | UACC-257 melanoma 106%

Cc1ccc2nc(-c3ccc(C(=O)NNC(=S)Nc4ccccc4)cc3)[nH]c2c1
inactive: DU-145 prostate 102% | K-562 leukemia 62.5% | MALME-3M melanoma 94.5% | MDA-MB-231 breast 99.6% | RXF 393 renal 91.1% | SF-268 CNS 99.7% | SF-295 CNS 90% | SF-539 CNS 99.4% | UACC-257 melanoma 102%

CC/C=C\C[C@H](O)C/C=C1/C(=O)C=C[C@@H]1C/C=C\CCCC(=O)O
inactive: DU-145 prostate 60.2% | K-562 leukemia 17.1% | MALME-3M melanoma 67.5% | MDA-MB-231 breast 56.7% | RXF 393 renal 94.2% | SF-268 CNS 81.3% | SF-295 CNS 96% | SF-539 CNS 59.2% | UACC-257 melanoma 55.2%

CCN1C(=O)N(CC)C2C1NC(=S)N2/N=C/c1ccc(C(F)(F)F)cc1 (configuration not stated)
inactive: DU-145 prostate 90.5% | K-562 leukemia 37% | MALME-3M melanoma 44.1% | MDA-MB-231 breast 66.2% | RXF 393 renal 52.6% | SF-268 CNS 77.7% | SF-295 CNS 66.3% | SF-539 CNS 79.8% | UACC-257 melanoma 78.9%

O=C(NC(Cc1nnc2n(Cc3ccccc3)c(=O)c3c4c(sc3n12)CCCC4)c1ccccc1)c1ccccc1 (configuration not stated)
inactive: DU-145 prostate 115% | K-562 leukemia 91% | MALME-3M melanoma 103% | MDA-MB-231 breast 94% | RXF 393 renal 79.4% | SF-268 CNS 89.5% | SF-295 CNS 108% | SF-539 CNS 111% | UACC-257 melanoma 101%

Nc1nc(N)c(N=Nc2ccccc2)c(-c2ccccc2)n1
inactive: DU-145 prostate 76.8% | K-562 leukemia 77.1% | MALME-3M melanoma 77.4% | MDA-MB-231 breast 49.9% | RXF 393 renal 24.9% | SF-268 CNS 58% | SF-295 CNS 54.2% | SF-539 CNS 47.4% | UACC-257 melanoma 90.8%

O=S(=O)(Oc1ccc(Br)cc1)c1ccc(Cl)cc1
inactive: DU-145 prostate 93.8% | K-562 leukemia 108% | MALME-3M melanoma 85.5% | MDA-MB-231 breast 117% | RXF 393 renal 114% | SF-268 CNS 99.2% | SF-295 CNS 94.6% | SF-539 CNS 110% | UACC-257 melanoma 118%

CN(CCCNC(=O)CCOCCOCCOCCNC(=O)Cc1ccc2ccc3cccc4ccc1c2c34)CCCNc1cc(-c2ccc3ccccc3c2)nc2ccccc12
active: DU-145 prostate -95.8% | K-562 leukemia -88.3% | MALME-3M melanoma -69.6% | MDA-MB-231 breast -70.7% | RXF 393 renal -37.7% | SF-268 CNS -82.9% | SF-295 CNS -71.1% | SF-539 CNS -98.6% | UACC-257 melanoma -70%

COc1ccc2c(c1)c(-c1nc(-c3c[nH]c4ncccc34)cs1)cn2CCO
inactive: DU-145 prostate 56.5% | K-562 leukemia 43.5% | MALME-3M melanoma 75.9% | MDA-MB-231 breast 51.5% | RXF 393 renal 30.1% | SF-268 CNS 66.6% | SF-295 CNS 57.9% | SF-539 CNS 50% | UACC-257 melanoma 91%

C/C(=N\O)c1ccc(NC(=O)CSc2nnc(-c3cc(-c4ccc(S(C)(=O)=O)cc4)nc4ccccc34)n2-c2ccccc2)cc1
inactive: DU-145 prostate 92.6% | K-562 leukemia 73.4% | MALME-3M melanoma 94.4% | MDA-MB-231 breast 76.9% | RXF 393 renal 98.7% | SF-268 CNS 77.4% | SF-295 CNS 99.4% | SF-539 CNS 83.4% | UACC-257 melanoma 99.1%

CCN1C(=O)N(CC)C2C1NC(=S)N2/N=C/c1ccc(OC)cc1 (configuration not stated)
inactive: DU-145 prostate 78.5% | K-562 leukemia 20.1% | MALME-3M melanoma 54.4% | MDA-MB-231 breast 69.5% | RXF 393 renal 59.8% | SF-268 CNS 71.8% | SF-295 CNS 42.1% | SF-539 CNS 55.2% | UACC-257 melanoma 61%

O=C(C1CCCCC1)[C@@H]1[C@]2(C(=O)NC3CCCCC32)[C@@H]2CCCN2[C@@]12C(=O)NC1CCC(Cl)CC12 (some centres not stated)
active: DU-145 prostate -98% [100 µM] | K-562 leukemia -66% [100 µM] | MALME-3M melanoma -66.4% [100 µM] | MDA-MB-231 breast -71.7% [100 µM] | RXF 393 renal -66.6% [100 µM] | SF-268 CNS -77.4% [100 µM] | SF-295 CNS -92.5% [100 µM] | SF-539 CNS -93.3% [100 µM] | UACC-257 melanoma -77.8% [100 µM]

Cc1[nH]c(C2CC(c3ccc(C(F)(F)F)c(F)c3)=NN2c2ccccc2)c(C)c1C(=O)NCC(F)(F)F (configuration not stated)
inactive: DU-145 prostate 94.7% | K-562 leukemia 76% | MALME-3M melanoma 79.7% | MDA-MB-231 breast 88.8% | RXF 393 renal 80.8% | SF-268 CNS 84.7% | SF-295 CNS 87.1% | SF-539 CNS 94.4% | UACC-257 melanoma 97.6%

CN1CCN(Cc2ccc(NC(=O)c3cncc(C#Cc4cnc(N)c5ncccc45)c3)cc2C(F)(F)F)CC1
active: MALME-3M melanoma -73.5% | MDA-MB-231 breast -78.7% | RXF 393 renal -83.9% | SF-268 CNS -18.1% | SF-539 CNS -87%
inactive: DU-145 prostate 18.1% | K-562 leukemia 13.9% | SF-295 CNS 31.2% | UACC-257 melanoma 17.1%

NC(=O)c1cnc(Nc2cccc(N)c2)nc1NCCCNC(=O)C1CCC1
active: SF-539 CNS 5.4%
inactive: DU-145 prostate 75.9% | K-562 leukemia 52% | MALME-3M melanoma 80.3% | MDA-MB-231 breast 50.1% | RXF 393 renal 21.4% | SF-268 CNS 76.2% | SF-295 CNS 69.3% | UACC-257 melanoma 107%

CCOC(=O)c1c(C)nc2c(c1N)CC(=O)N2Cc1ccc(OC)cc1
inactive: DU-145 prostate 47.4% | K-562 leukemia 99.8% | MALME-3M melanoma 33.6% | MDA-MB-231 breast 19.6% | RXF 393 renal 37.7% | SF-295 CNS 28.5% | SF-539 CNS 26.4% | UACC-257 melanoma 49.4%
active: SF-268 CNS 4.12%

O=C(Nc1ncccc1OCc1ccccc1)NC1CCCCCC1
inactive: DU-145 prostate 92% | K-562 leukemia 70.6% | MALME-3M melanoma 90.2% | MDA-MB-231 breast 90.1% | RXF 393 renal 106% | SF-268 CNS 92.3% | SF-295 CNS 85.4% | SF-539 CNS 98.2% | UACC-257 melanoma 105%

CN1CCN(CCOc2ccc(-c3cnc4c(-c5ccc(F)cc5)cnn4c3)cc2)CC1
active: K-562 leukemia -6.74%
inactive: DU-145 prostate 42.2% | MALME-3M melanoma 53.5% | MDA-MB-231 breast 55.1% | RXF 393 renal 48.8% | SF-268 CNS 56.9% | SF-295 CNS 81% | SF-539 CNS 49.5% | UACC-257 melanoma 28.4%

CCOC(=O)c1cc(C(=O)c2cc(OC)c(OC)c(OC)c2)n2ccccc12
active: RXF 393 renal -0.358% | SF-539 CNS -6.66%
inactive: DU-145 prostate 24.9% | K-562 leukemia 11.5% | MALME-3M melanoma 35.6% | MDA-MB-231 breast 37.9% | SF-268 CNS 55.7% | SF-295 CNS 21.3% | UACC-257 melanoma 50.1%

C=C(C)[C@@H]1CC[C@]2(C)[C@H](CC=C3[C@@H]4CC(C)(C)CC[C@]4(CO)CC[C@]32C)[C@@]1(C)CCCN
inactive: DU-145 prostate 44% | MDA-MB-231 breast 27% | RXF 393 renal 31.6% | SF-268 CNS 67.6% | SF-295 CNS 90.6%
active: K-562 leukemia -47.7% | MALME-3M melanoma -45.7% | SF-539 CNS -61.5% | UACC-257 melanoma -85.2%

O=C1c2ccccc2C(=O)c2c1c(C(=O)NCc1ccccc1)c1ccccn21
inactive: DU-145 prostate 104% | K-562 leukemia 84.5% | MALME-3M melanoma 108% | MDA-MB-231 breast 96.8% | RXF 393 renal 104% | SF-268 CNS 104% | SF-295 CNS 98.1% | SF-539 CNS 104% | UACC-257 melanoma 90.2%

O=C(/C=C(O)/C=C/c1cccc2[nH]ccc12)/C=C/c1cccc2[nH]ccc12
inactive: DU-145 prostate 95.6% | K-562 leukemia 14.5% | MALME-3M melanoma 69.4% | MDA-MB-231 breast 73.8% | RXF 393 renal 87.4% | SF-268 CNS 89.5% | SF-295 CNS 95.5% | SF-539 CNS 90.4% | UACC-257 melanoma 86.4%

Cc1cn(-c2cc(NC(=O)c3cncc(C#Cc4c(N)ncc5ccc(F)cc45)c3)cc(C(F)(F)F)c2)cn1
inactive: DU-145 prostate 70.5% | MALME-3M melanoma 21.5% | MDA-MB-231 breast 27.1% | RXF 393 renal 62.7% | SF-268 CNS 64.6% | SF-295 CNS 85.2% | SF-539 CNS 51.5% | UACC-257 melanoma 52.9%
active: K-562 leukemia 3.34%

CCOC(=O)C1=C(C)/C(=C\c2[nH]c(C)c(C(=O)OCC)c2C)N=C1C
inactive: DU-145 prostate 96.2% | K-562 leukemia 106% | MALME-3M melanoma 94.6% | MDA-MB-231 breast 82.8% | RXF 393 renal 101% | SF-268 CNS 79.1% | SF-295 CNS 96.9% | SF-539 CNS 101% | UACC-257 melanoma 88.9%
